# According to the supplement of paper PMC12669032:
# A number with no mark means an inactive call.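 How the source made its calls: active = AUC reduced over 20% with Padj below 0.05 in at least 2 of 3 replicates; inactive = otherwise.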
# Assays:
# Roseburia intestinalis = assay: growth AUC relative to DMSO control (median of replicates) (fraction); higher = more growth (less inhibition), active = hit call of the paper; conditions: 20 µM; 24 h
# Procedure, shortened: (§1)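 Gut bacterial monocultures were grown anaerobically at 37 °C in mGAM, starting at OD600 0.05, with 20 µM compound (1% DMSO) in round-bottom 96-well plates under pierced gas-permeable seals. OD600 was read hourly for 24 h. Area under the growth curve (minimum OD set to 0) was normalised to the plate median of DMSO controls, or to row and column medians on the industrial chemical plate. The value is the median of three biological replicates grown on separate days.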
# Streptococcus salivarius = assay: as above; conditions: 20 µM; 24 h
# Procedure, shortened: as §1
SMILES,growth AUC (Roseburia intestinalis),growth AUC (Streptococcus salivarius)
Cc1c(C(=O)c2c[nH]n(C)c2=O)ccc(S(C)(=O)=O)c1C1=NOCC1,0.987,1.01
CCc1cccc(C)c1N(C(=O)C(=O)O)C(C)COC (centres undefined),0.982,1
CC(C)OC(=O)[C@@H](C)N(C(=O)c1ccccc1)c1ccc(F)c(Cl)c1,0.999,1
CCCCOC(=O)[C@@H](C)Oc1ccc(Oc2ccc(C(F)(F)F)cn2)cc1,0.973,0.969
Br[C@@H]1CC[C@@H](Br)[C@@H](Br)CC[C@H](Br)[C@H](Br)CC[C@H]1Br,1.43,0.898
COc1cc(OC)nc(NC(=O)NS(=O)(=O)c2c(-c3nnn(C)n3)cnn2C)n1,0.948,0.953
NC1=C(Cl)C(=O)c2ccccc2C1=O,0.963,1
CCN(CC)C(=O)SCc1ccccc1Cl,1.01,1.02
CC(C)(NC(=O)NCc1ccccc1Cl)c1ccccc1,1.09,1
COCCN(C(=O)CO)c1c(C)cccc1C(=O)O,1.01,0.965
CC(C)c1cccc2c(=O)c3ccccc3sc12,1.02,1.05
COC(=O)c1csc(C)c1S(=O)(=O)NC(=O)n1nc(OC)n(C)c1=O,0.974,0.931
